Values joined by “and” are separate entries in the source; they are usually repeats but may differ in a detail not shown here. Equal entries are not always repeated. Inconclusive results are not listed. Active and inactive are the calls of the source.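 The calls were made as follows, unless noted: active = normalized viability below 100% at a tested concentration; inactive = the rest.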
Assays:
[1] = liver-stage malaria parasite growth inhibition, primary screen, cell-based, HepG2, luciferase luminescence, HepG2 viability (AID 624349; in the data active = parasite load remaining mostly below about 12%, no sharp cut-off; inactive = mostly above about 10%;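 also: 100% = mean of DMSO negative control wells on the same plate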); conditions: P. berghei liver stage in HepG2, luciferase luminescence, concentration not given here; parasite load remaining: stronger effect = lower value; viability: measured here: HepG2 viability without parasites
[2] = differential killing of epithelial or mesenchymal cells, primary screen, imaging, PC-3E GFP, TEM4-18 mCherry, co-culture (AID 1345086;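 active = compounds killing one labelled cell type while sparing the other, by normalised counts and ratio limits, not self-fluorescent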;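 as to all read-outs here: cells exposed to compound for 72 h before imaging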;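 as to red/green cell ratio (normalised): normalised mesenchymal count divided by normalised epithelial count so high means epithelial killing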); conditions: imaging cell counts, at 1 µM; for red/green cell ratio (normalised): actives lie on both sides, counts scaled to control wells, 1 = unselective
[3] = growth inhibition of DIPG glioma cells, dose response, cell-based, SU-DIPG-XVII, MIPE5.0, CellTiter-Glo, qHTS (AID 1347060; cut-off not given, nearly all actives have AC50 up to about 26 µM;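 as to AC50: cells exposed to compound for 48 hours before viability readout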); conditions: SU-DIPG-XVII viability, CellTiter-Glo ATP luminescence
[4] = growth inhibition of DIPG glioma cells, dose response, cell-based, SU-DIPG-XIII, MIPE4.0, CellTiter-Glo, qHTS (AID 1347061; cut-off not given, nearly all actives have AC50 up to about 37 µM;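 also: cells exposed to compound for 48 hours before readout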); conditions: SU-DIPG-XIII viability, CellTiter-Glo ATP luminescence
[5] = growth inhibition of DIPG glioma cells, dose response, cell-based, JHH-DIPG-1, MIPE4.0, CellTiter-Glo, qHTS (AID 1347062; cut-off not given, nearly all actives have AC50 up to about 27 µM); conditions: JHH-DIPG-1 viability, CellTiter-Glo ATP luminescence
[6] = growth inhibition of DIPG glioma cells, dose response, cell-based, SU-DIPG-IV, MIPE4.0, CellTiter-Glo, qHTS (AID 1347063; cut-off not given, nearly all actives have AC50 up to about 30 µM;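 also: compound exposure lasted 48 hours before the viability readout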); conditions: SU-DIPG-IV viability, CellTiter-Glo ATP luminescence
[7] = viability loss in pontine glioma line – cell-based, SU-DIPG-XXV, MIPE5.0, CellTiter-Glo, qHTS, dose response (AID 1347065; cut-off not given, nearly all actives have AC50 up to about 26 µM;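 also: cells exposed to compound for 48 hours before ATP readout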); conditions: CellTiter-Glo ATP luminescence
[8] = SU-DIPG-VI glioma cell viability, MIPE4.0 library, CellTiter-Glo luminescence, qHTS (AID 1347066; cut-off not given, nearly all actives have AC50 up to about 30 µM;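 also: cells exposed to compound for 48 hours before readout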); conditions: CellTiter-Glo ATP luminescence
[9] = JHH-DIPG-1 glioma cell viability, MIPE5.0 library, CellTiter-Glo luminescence, qHTS (AID 1347067; cut-off not given, nearly all actives have AC50 up to about 26 µM;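 also: cells exposed to compound for 48 hours before readout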); conditions: JHH-DIPG-1 glioma viability, CellTiter-Glo ATP luminescence
[10] = SU-DIPG-XXV glioma cell viability, MIPE5.0 library, qHTS (AID 1347068; cut-off not given, nearly all actives have IC50 up to about 30 µM)
[11] = sensitizers of A549 cells to miR-34 induction, primary screen, imaging, A549 dox-inducible miR-34, nuclei and caspase counts (AID 1347080;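 active = compounds whose cell count with miR-34 switched on is under 0.7 times the count with it off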); conditions: A549 miR-34 inducible, Hoechst nuclei count, 48 h
[12] = ovarian cancer cell viability with rucaparib, profiling panel, oncology-focused library, rucaparib conditional (AID 1508598); conditions: patient-derived ovarian cancer cells, CellTiter-Glo viability, 144 h, stronger effect = lower value
[13] = biological target: NAD(+) hydrolase SARM1 (Homo sapiens) (UniProt Q6SZW1); assay: SARM1 TIR NADase inhibitors, cell lysate, NAD-Glo luminescence (AID 1508614;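 active = compound whose remaining NAD level is above about 45 nM, limit read from the data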;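 also: higher remaining NAD means stronger inhibition of SARM1 NADase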); conditions: SAM-TIR HEK293T lysate NADase, at 1 µM, stronger effect = higher value
Sequence of NAD(+) hydrolase SARM1 (Homo sapiens) (Q6SZW1 whole entry, looked up, the tested form may be a part): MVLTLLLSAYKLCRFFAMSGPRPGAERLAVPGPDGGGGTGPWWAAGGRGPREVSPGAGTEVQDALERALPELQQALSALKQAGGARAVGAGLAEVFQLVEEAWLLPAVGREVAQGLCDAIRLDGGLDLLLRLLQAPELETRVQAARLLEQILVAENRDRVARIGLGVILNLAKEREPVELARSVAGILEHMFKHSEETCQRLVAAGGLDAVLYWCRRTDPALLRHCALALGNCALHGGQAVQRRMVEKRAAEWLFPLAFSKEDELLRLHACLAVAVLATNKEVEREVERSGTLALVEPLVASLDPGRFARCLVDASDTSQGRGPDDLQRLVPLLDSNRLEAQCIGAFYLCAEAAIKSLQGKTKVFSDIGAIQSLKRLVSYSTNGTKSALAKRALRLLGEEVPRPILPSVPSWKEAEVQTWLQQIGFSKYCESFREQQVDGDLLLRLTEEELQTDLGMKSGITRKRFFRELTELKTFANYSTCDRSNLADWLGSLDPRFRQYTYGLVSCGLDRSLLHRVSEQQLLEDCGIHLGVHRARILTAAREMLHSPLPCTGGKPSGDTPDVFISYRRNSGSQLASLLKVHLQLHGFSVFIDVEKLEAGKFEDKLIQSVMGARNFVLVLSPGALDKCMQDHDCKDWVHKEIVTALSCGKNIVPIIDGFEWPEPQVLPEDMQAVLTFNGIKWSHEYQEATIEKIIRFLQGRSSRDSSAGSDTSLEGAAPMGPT

[14] = biological target: Mitogen-activated protein kinase 7 (Homo sapiens) (UniProt Q13164); assay: ERK5 transactivation activators in reporter cells, primary screen, cell-based, HTS (AID 1508626;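 active = luciferase signal above three times the same-plate solvent-only control wells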;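 also: luciferase driven by Gal4-ERK5 fusion binding five Gal4 sites before minimal TATA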); conditions: HeLa Gal4-ERK5 transactivation, 18 h, at 5 µM, stronger effect = higher value
Sequence of Mitogen-activated protein kinase 7 (Homo sapiens) (Q13164 whole entry, looked up, the tested form may be a part): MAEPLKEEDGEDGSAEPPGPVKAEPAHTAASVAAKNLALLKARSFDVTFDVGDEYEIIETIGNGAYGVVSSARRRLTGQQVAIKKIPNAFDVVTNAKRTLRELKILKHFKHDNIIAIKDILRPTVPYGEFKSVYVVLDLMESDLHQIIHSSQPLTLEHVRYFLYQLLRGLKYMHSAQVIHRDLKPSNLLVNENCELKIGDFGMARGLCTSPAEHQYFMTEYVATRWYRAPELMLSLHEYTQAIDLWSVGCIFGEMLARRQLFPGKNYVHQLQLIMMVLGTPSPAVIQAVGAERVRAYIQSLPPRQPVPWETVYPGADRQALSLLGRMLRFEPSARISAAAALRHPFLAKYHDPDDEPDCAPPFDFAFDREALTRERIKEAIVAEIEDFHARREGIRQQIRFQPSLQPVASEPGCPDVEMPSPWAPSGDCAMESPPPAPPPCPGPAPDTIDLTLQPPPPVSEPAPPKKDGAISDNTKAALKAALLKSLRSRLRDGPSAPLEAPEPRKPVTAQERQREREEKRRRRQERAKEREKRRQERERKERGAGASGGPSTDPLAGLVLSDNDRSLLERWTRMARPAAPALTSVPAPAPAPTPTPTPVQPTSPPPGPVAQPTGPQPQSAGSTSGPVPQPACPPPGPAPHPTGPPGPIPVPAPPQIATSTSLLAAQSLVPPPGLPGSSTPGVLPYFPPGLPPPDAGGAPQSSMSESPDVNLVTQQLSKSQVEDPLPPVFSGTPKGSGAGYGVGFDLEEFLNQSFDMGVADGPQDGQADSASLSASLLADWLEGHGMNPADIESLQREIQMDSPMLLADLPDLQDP

[15] = measured here: epithelial PC-3E GFP cell survival
[16] = measured here: mesenchymal TEM4-18 mCherry cell survival
[17] = stronger effect = lower value, cell number ratio, induced over uninduced
[18] = measured here: relative caspase fold change +Dox/-Dox
[19] = measured here: total cells with miR-34 induction, stronger effect = lower value
[20] = measured here: total cells without miR-34 induction

In the case of CC(NCCc1ccc(O)cc1)C(O)c1ccc(O)cc1 (stereo unspecified), the parasite load remaining [1] is reported as 92.5% (inactive) and 43.7% (inactive), the viability [1] is reported as 69.7% and 91.3% and the red/green cell ratio (normalised) [2] is reported as 1.16 (inactive). The normalised cell number [2, 15] was 0.9, the normalised cell number [2, 16] was 1.05 and the outcome [3] was “inactive”. The outcome [4] was “inactive”, the outcome [5] was “inactive” and the outcome [6] was “inactive”. The outcome [7] was “inactive”, the outcome [8] was “inactive” and the outcome [9] was “inactive”. The outcome [10] was “inactive”, the fold change [11, 17] was 0.955 (inactive) and the fold change [11, 18] was 3.65. It also gave a cell count [11, 19] of 12000 and a cell count [11, 20] of 12600.

With Nc1nc(F)nc2c1ncn2[C@@H]1O[C@H](COP(=O)(O)O)[C@@H](O)[C@@H]1O the parasite load remaining [1] was 22.2% (inactive), the viability [1] was 105% and the red/green cell ratio (normalised) [2] was 1.06 (inactive). The normalised cell number [2, 15] was 0.86, the normalised cell number [2, 16] was 0.92 and the AC50 [3] was 18.6 µM (active). The outcome [5] was “inactive”, the outcome [7] was “inactive” and the outcome [8] was “inactive”. For the same compound, the outcome [9] was “inactive”, the outcome [10] was “inactive” and the fold change [11, 17] was 1.07 (inactive). For the same compound, the fold change [11, 18] was 1.01, the cell count [11, 19] was 1570 and the cell count [11, 20] was 1470. For the same compound, the viability ([12]; at 0.000305 µM, OCI-C5x cells, with rucaparib 10 µM, 100% = cells with rucaparib alone) was 107% (inactive), the viability ([12]; at 0.000305 µM, OCI-C5x cells, without rucaparib) was 110% (inactive) and the viability ([12]; at 0.000305 µM, OCI-P5x cells, with rucaparib 20 µM, 100% = cells with rucaparib alone) was 111% (inactive). For the same compound, the viability ([12]; at 0.000305 µM, OCI-P5x cells, without rucaparib) was 109% (inactive), the viability ([12]; at 0.00122 µM, OCI-C5x cells, with rucaparib 10 µM, 100% = cells with rucaparib alone) was 107% (inactive) and the viability ([12]; at 0.00122 µM, OCI-C5x cells, without rucaparib) was 109% (inactive). For the same compound, the viability ([12]; at 0.00122 µM, OCI-P5x cells, with rucaparib 20 µM, 100% = cells with rucaparib alone) was 106% (inactive), the viability ([12]; at 0.00122 µM, OCI-P5x cells, without rucaparib) was 109% (inactive) and the viability ([12]; at 0.00488 µM, OCI-C5x cells, with rucaparib 10 µM, 100% = cells with rucaparib alone) was 105% (inactive). The viability ([12]; at 0.00488 µM, OCI-C5x cells, without rucaparib) was 111% (inactive), the viability ([12]; at 0.00488 µM, OCI-P5x cells, with rucaparib 20 µM, 100% = cells with rucaparib alone) was 107% (inactive) and the viability ([12]; at 0.00488 µM, OCI-P5x cells, without rucaparib) was 110% (inactive). The viability ([12]; at 0.0195 µM, OCI-C5x cells, with rucaparib 10 µM, 100% = cells with rucaparib alone) was 97% (active), the viability ([12]; at 0.0195 µM, OCI-C5x cells, without rucaparib) was 111% (inactive) and the viability ([12]; at 0.0195 µM, OCI-P5x cells, with rucaparib 20 µM, 100% = cells with rucaparib alone) was 109% (inactive). The viability ([12]; at 0.0195 µM, OCI-P5x cells, without rucaparib) was 108% (inactive), the viability ([12]; at 0.0781 µM, OCI-C5x cells, with rucaparib 10 µM, 100% = cells with rucaparib alone) was 101% (inactive) and the viability ([12]; at 0.0781 µM, OCI-C5x cells, without rucaparib) was 112% (inactive). For the same compound, the viability ([12]; at 0.0781 µM, OCI-P5x cells, with rucaparib 20 µM, 100% = cells with rucaparib alone) was 109% (inactive), the viability ([12]; at 0.0781 µM, OCI-P5x cells, without rucaparib) was 110% (inactive) and the viability ([12]; at 0.313 µM, OCI-C5x cells, with rucaparib 10 µM, 100% = cells with rucaparib alone) was 87.1% (active). The viability ([12]; at 0.313 µM, OCI-C5x cells, without rucaparib) was 98.3% (active), the viability ([12]; at 0.313 µM, OCI-P5x cells, with rucaparib 20 µM, 100% = cells with rucaparib alone) was 106% (inactive) and the viability ([12]; at 0.313 µM, OCI-P5x cells, without rucaparib) was 107% (inactive). For the same compound, the viability ([12]; at 1.25 µM, OCI-C5x cells, with rucaparib 10 µM, 100% = cells with rucaparib alone) was 82.9% (active), the viability ([12]; at 1.25 µM, OCI-C5x cells, without rucaparib) was 78% (active) and the viability ([12]; at 1.25 µM, OCI-P5x cells, with rucaparib 20 µM, 100% = cells with rucaparib alone) was 114% (inactive). For the same compound, the viability ([12]; at 1.25 µM, OCI-P5x cells, without rucaparib) was 111% (inactive), the viability ([12]; at 5 µM, OCI-C5x cells, with rucaparib 10 µM, 100% = cells with rucaparib alone) was 58.5% (active) and the viability ([12]; at 5 µM, OCI-C5x cells, without rucaparib) was 59.8% (active). For the same compound, the viability ([12]; at 5 µM, OCI-P5x cells, with rucaparib 20 µM, 100% = cells with rucaparib alone) was 106% (inactive), the viability ([12]; at 5 µM, OCI-P5x cells, without rucaparib) was 78.1% (active) and the remaining NAD [13] was 10 nM (inactive). For the same compound, the luciferase signal [14] was 52 AU (inactive).
